Only some compounds are listed: those with a hit (about 2% of all), similar ones and a draw of the others.
Exocytosis inh: blocks lytic granule exocytosis | TALL-104 LAMP-1 surface exposure, flow cytometry; cells stimulated with thapsigargin and PMA | actives 0.66% (n = 360,000) | AID 651702 | inhibition, % at 10 µM;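 active = inhibition above about 55%, limit read from the data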
NR1D1 modulator: modulates human Rev-erb alpha binding to DNA; Rev-erbα–FITC-DNA binding, fluorescence polarization, 90 min; activity, % at 10 µM; actives 0.79% (n = 370,000); AID 1259318;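 active = activity above about 14%, limit read from the data; passing the limit was not always enough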
Target sequence (P20393 whole entry, looked up): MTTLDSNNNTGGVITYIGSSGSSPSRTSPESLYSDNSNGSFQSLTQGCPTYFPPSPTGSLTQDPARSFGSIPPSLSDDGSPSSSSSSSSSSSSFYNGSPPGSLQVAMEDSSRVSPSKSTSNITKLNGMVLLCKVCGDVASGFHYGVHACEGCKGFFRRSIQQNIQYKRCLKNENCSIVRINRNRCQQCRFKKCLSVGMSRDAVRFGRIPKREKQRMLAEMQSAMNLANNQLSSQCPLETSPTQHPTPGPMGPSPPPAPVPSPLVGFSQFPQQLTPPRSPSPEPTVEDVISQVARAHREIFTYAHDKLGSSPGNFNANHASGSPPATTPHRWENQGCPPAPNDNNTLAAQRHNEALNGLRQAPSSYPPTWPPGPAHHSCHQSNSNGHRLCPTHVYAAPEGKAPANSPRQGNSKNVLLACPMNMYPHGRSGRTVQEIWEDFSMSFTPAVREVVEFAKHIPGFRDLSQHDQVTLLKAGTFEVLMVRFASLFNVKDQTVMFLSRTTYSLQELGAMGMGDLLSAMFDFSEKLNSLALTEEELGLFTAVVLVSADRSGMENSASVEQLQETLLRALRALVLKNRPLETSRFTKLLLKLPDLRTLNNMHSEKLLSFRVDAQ
ABCB6 inh MLPCN: inhibitors of human ABC transporter ABCB6 | K562-ABCB6 porphyrin accumulation, flow cytometry, 1 h; hits give low values | AID 602162 | Q9NP58 | actives 0.19% (n = 360,000) | fluorescence ratio to DMSO, % at 10 µM;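 active = fluorescence ratio to DMSO below 75%, the collection mean minus 3 SD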;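 note: signal is porphyrin accumulated inside mitochondria; lower ratio means ABCB6 inhibition with less porphyrin fluorescence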
PG9 binder: small molecules binding HIV-1 gp120 antibody PG9; TR-FRET gp120-PG9 antibody binding; inhibition, % at 6.7 µM; actives 0.43% (n = 360,000); in the data active = inhibition above about 8.5%
VLA-4 inh: inhibition in a human VLA-4 binding assay | P13612 | VLA-4 expressing cells, ligand binding flow cytometry | inhibition, % (about 7 µM as worked out from the volumes in the protocol) | actives 0.2% (n = 330,000) | AID 2557; in the data active = inhibition above about 50%
PG9 binder conf: confirmation of small molecules binding HIV-1 gp120 antibody PG9. shares compounds with PG9 binder. TR-FRET PG9 antibody binding, biochemical. inhibition, % at 6.7 µM. actives 90% (n = 1,500). AID 651571; in the data active = inhibition above about 9%
PGV04 Ab binding: PGV04 control antibody binding, counter-screen; shares compounds with PG9 binder; TR-FRET PGV04 antibody-gp120 binding, biochemical; inhibition, % at 6.7 µM; actives 95% (n = 1,500); AID 651604; in the data active = inhibition above about 9.5%
Rev-erbA confirm: confirmation of modulators of human Rev-erb alpha DNA binding. shares compounds with NR1D1 modulator. Rev-erb alpha FITC-DNA binding, fluorescence polarization, 90 min. activation, % at 25 µM. actives 61% (n = 3,000);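 active = activation at or above a set limit, or at least 3 SD above the negative control mean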
RORg DNA counter: RORgamma DNA-binding activity, dose-response counter-screen. AID 1259320. IC50, µM. actives 8% (n = 910). shares compounds with NR1D1 modulator. purified RORgamma protein-FITC-DNA binding, fluorescence polarization;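 active = Compounds whose fitted half-maximal concentration for disrupting protein-DNA binding is below 10 micromolar; the record names Rev-erb in its text, so the target is in doubt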
Each line names hits and unclear results; the compound was inactive in the other large screens (follow-up assays come after a bar, where shown).

COCC(=O)N(C)[C@H]1C[C@H]2c3[nH]c4c(-c5ccccc5)cccc4c3CCN2C(=O)[C@H]1[C@H](C)O	none (no result: Exocytosis inh, ABCB6 inh MLPCN, VLA-4 inh)
Cc1cccc(C)c1NC(=O)C(CCc1ccccc1)N1CCN(CCN(C)C)CC1 (configuration not stated)	none (no result: Exocytosis inh, ABCB6 inh MLPCN, VLA-4 inh)
O=S(=O)([N-]c1nc2ccccc2nc1-n1cc[n+](Cc2ccccc2)c1)c1ccc(Cl)cc1	NR1D1 modulator 42, PG9 binder 42 | PG9 binder conf 41 | PGV04 Ab binding 58 | Rev-erbA confirm inactive
O=[N+]([O-])c1cc(S(=O)(=O)N2CCCC2)ccc1NCCc1ccccc1	none
COC(=O)NNC(=O)/C=C/c1ccccc1	none
COC(=O)[C@]1(CNS(=O)(=O)c2ccc(F)cc2)CC(=O)N(C)[C@@H]1c1ccccc1	none (no result: Exocytosis inh, ABCB6 inh MLPCN, PG9 binder, VLA-4 inh)
CN(Cc1ccccc1)C(=O)OCc1cn(Cc2ccc(F)cc2F)nn1	none (no result: Exocytosis inh, ABCB6 inh MLPCN, PG9 binder, VLA-4 inh)
COc1ccc(NS(=O)(=O)c2cc(NC(=O)C3CC3)ccc2N2CCCCC2)cc1	none
O=C(COc1ncnc2ccc(Br)cc12)NCc1ccc2c(c1)OCO2	NR1D1 modulator 57.8, PG9 binder 40.5 | PG9 binder conf 40.0 | PGV04 Ab binding 59.4 | Rev-erbA confirm 50.5 | RORg DNA counter inactive
COc1ccc(-c2cc(-c3ccccc3)c(C#N)c(SCC(=O)Nc3ncc(C)s3)n2)cc1	NR1D1 modulator 25.9, PG9 binder 27.5 | PG9 binder conf inactive | PGV04 Ab binding 10.0 | Rev-erbA confirm 42.1 | RORg DNA counter inactive
COC(=O)c1cc(-c2ccc(C)cc2)c(=O)n2c1CCC2	none (no result: Exocytosis inh, ABCB6 inh MLPCN, PG9 binder, VLA-4 inh)
COc1ccc(-n2nc(C(=O)NCC(=O)Nc3cccc(Cl)c3)c3ccccc3c2=O)cc1OC	NR1D1 modulator 289, PG9 binder 39 | PG9 binder conf 35 | PGV04 Ab binding 66 | Rev-erbA confirm 273 | RORg DNA counter inactive
C[C@H]1[C@@H](OC(=O)NCc2cccs2)CC[C@@]23CCCN2C(=O)CCC[C@@H]13	none (no result: Exocytosis inh, ABCB6 inh MLPCN, PG9 binder, VLA-4 inh)
COc1ccc(C2(O)C(=O)Nc3ccc(C)cc32)cc1 (configuration not stated)	none
O=C(Cn1c(=S)[nH]c2ccccc2c1=O)N1CCc2ccccc2C1	NR1D1 modulator 34.8, PG9 binder 32.1 | PG9 binder conf 33.0 | PGV04 Ab binding 51.4 | Rev-erbA confirm 22.8
COC(=O)[C@]12C[C@H](CC(=O)N3CCC(c4ccccc4)CC3)C(=O)N(Cc3ccccc3)C1=C[C@H](C(C)(C)C)O[C@@H]2C	none (no result: Exocytosis inh, ABCB6 inh MLPCN, VLA-4 inh)
Cc1sc2nc(Cc3ccccc3)[nH]c(=O)c2c1-c1ccccc1	NR1D1 modulator 69.7, PG9 binder 34.7 | PG9 binder conf 44.2 | PGV04 Ab binding 65.1 | Rev-erbA confirm 87.2 | RORg DNA counter inactive
Cc1cc(C)c(C#N)c(SCC(=O)Nc2cccc(S(=O)(=O)N3CCCC3)c2)n1	NR1D1 modulator 21.4, PG9 binder 37.4 (no result: VLA-4 inh) | PG9 binder conf 40.8 | PGV04 Ab binding 65.4 | Rev-erbA confirm 11.2
Cc1ccc(-c2nn3c(C)nnc3c3ccccc23)cc1S(=O)(=O)NC(C)(C)CO	none
CCOc1ccc(NC(=O)CNC(=O)c2nn(-c3ccc(OC)c(OC)c3)c(=O)c3ccccc23)cc1	NR1D1 modulator 111, PG9 binder 40 | PG9 binder conf 23 | PGV04 Ab binding 61 | Rev-erbA confirm 91 | RORg DNA counter inactive
CCCCN1C[C@@H]2CSCCS(=O)(=O)N2C1=O	none (no result: Exocytosis inh, ABCB6 inh MLPCN, PG9 binder, VLA-4 inh)
Cc1ccccc1OCC(=O)Nc1ccc2c(c1)C(=O)c1ccccc1C2=O	NR1D1 modulator 273, PG9 binder 25 | PG9 binder conf 73 | PGV04 Ab binding 91 | Rev-erbA confirm 221 | RORg DNA counter 6.9
C=CCn1c(SCc2nc3ccccc3c(=O)[nH]2)nc2scc(C3CC3)c2c1=O	NR1D1 modulator 25.8, PG9 binder 14.7 | PG9 binder conf 16.9 | PGV04 Ab binding 28.8 | Rev-erbA confirm 22.1
CC(=O)Cn1c(=O)oc2ccccc21	none
C[C@H](c1ccccc1)N1C[C@@H](COCc2ccccc2)Oc2cc(N3CC[C@H](N(C)C)C3)ccc2S1(=O)=O	none (no result: VLA-4 inh)
CCN(CC)CCN1C(=O)C(O)=C(C(=O)c2sc(C)nc2C)C1c1cccnc1 (configuration not stated)	none
O=C(NCCCc1ccccc1)[C@H](Cc1c[nH]c2ccccc12)NC1(C(=O)NCCc2c[nH]c3ccccc23)CCOCC1	none (no result: Exocytosis inh, ABCB6 inh MLPCN, PG9 binder, VLA-4 inh)
CC(=O)c1ccc(NC(=O)C(C)n2c3ccccc3c3nc(=O)cc(C)n32)cc1 (configuration not stated)	NR1D1 modulator 21, PG9 binder 9.5 | PG9 binder conf 14 | PGV04 Ab binding 15 | Rev-erbA confirm inactive
CCc1cc2cc(C)ccc2nc1SCC(=O)NNC(=O)c1ccco1	none
COc1ccc(NC(=O)c2sc3cc(C(F)(F)F)cnc3c2-c2cccs2)cc1	NR1D1 modulator 112, PG9 binder 9.6 | PG9 binder conf 18 | PGV04 Ab binding 71 | Rev-erbA confirm 73 | RORg DNA counter inactive
CCOC(=O)c1sc(NC(=O)CN(CC)CC)c(C(=O)OCC)c1C	NR1D1 modulator 43.1, PG9 binder 17.0 | PG9 binder conf inactive | PGV04 Ab binding inactive | Rev-erbA confirm inactive
COC1C(CO)OC(n2c3c(Cl)cccc3c3c4c(c5c6cccc(Cl)c6[nH]c5c32)C(=O)NC4=O)C(O)C1O (configuration not stated)	NR1D1 modulator 111.3, PG9 binder 72.4 (no result: VLA-4 inh) | PG9 binder conf 56.2 | PGV04 Ab binding 67.8 | Rev-erbA confirm 173.2 | RORg DNA counter inactive
CSCCCNC(=O)Cn1nc(Cc2ccncc2)c2ccccc2c1=O	none (no result: Exocytosis inh, ABCB6 inh MLPCN, PG9 binder, VLA-4 inh)
COc1ccccc1C(=O)NCCC(=O)N(Cc1ccco1)Cc1cccs1	none
CC(=O)c1ccc(N2CCN(S(=O)(=O)c3cc4c(cc3C)NC(=O)CO4)CC2)cc1	NR1D1 modulator 31, PG9 binder 37 | PG9 binder conf 33 | PGV04 Ab binding 48 | Rev-erbA confirm 23
CCOc1ccc(CN2CCN(Cc3c(C)nn(CC)c3C)CC2CCO)cc1 (configuration not stated)	none
Cc1ccc(C2NC(=O)c3[nH]nc(-c4ccccc4)c32)cc1 (configuration not stated)	none (no result: Exocytosis inh, ABCB6 inh MLPCN, VLA-4 inh)
COc1ccc2[nH]c(C(=O)Nc3ccc(F)cc3Br)cc2c1	NR1D1 modulator 68, PG9 binder 16 | PG9 binder conf 22 | PGV04 Ab binding 65 | Rev-erbA confirm 79 | RORg DNA counter inactive
N#Cc1c(N)nc(SCC(=O)NCCc2ccccc2)c(C#N)c1-c1cccs1	NR1D1 modulator 52, PG9 binder 40 | PG9 binder conf 38 | PGV04 Ab binding 62 | Rev-erbA confirm 43 | RORg DNA counter inactive
COc1cc(-c2ccc3c(=O)c4ccccc4sc3c2)cc(OC)c1OC	NR1D1 modulator 75.7, PG9 binder 17.0 | PG9 binder conf 20.4 | PGV04 Ab binding 31.3 | Rev-erbA confirm 48.6 | RORg DNA counter inactive

Source: PubChem BioAssay
